About 4,100 (7.5%) of roughly 55,000 […] were called active. Rule as the data show it: active = GI50 up to about 1.1 µM and inactive = higher. Only a sample is shown. Results with a measured potency or affinity are listed apart.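 Five compound concentrations were applied to cells in 96-well plates for 48 hours; endpoints were derived by simple linear interpolation of the resulting dose-response curve. GI50 marks 50% less growth.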
Tested on: SF-539
Assay: NCI tumour cell line growth inhibition, 48 h

| Substance | GI50 [µM] |
| --- | --- |
| [Bis(aminomethyl)tetramethylenesilane]dichloropaltinum(II), CHEMBL2146205 | 20.5 |
| [Bis(aminomethyl)diethylsilane]tetrachloroplatinum(IV), CHEMBL2146203 | 2.49 |
| [Bis(aminomethyl)pentamethylenesilane]tetrachloropaltinum(IV), CHEMBL2146204 | 0.558 |
| [Bis(aminomethyl)tetramethylenesilane]tetrachloropaltinum(IV), CHEMBL2146189 | 2.18 |
| [Bis(aminomethyl)dimethylsilane]dichloroplatinum (II), CHEMBL2146201 | 23.4 |
| cis-Bis[[(trimethylsilyl)methyl]amino]tetrachloroplatinum(IV), CHEMBL2146191 | 4.24 |
| [Bis(aminomethyl)dimethylsilane]tetrachloroplatinum(IV), CHEMBL2146190 | 4.99 |
| [Bis(aminomethyl)pentamethylenesilane]dichloropaltinum(II), CHEMBL2146202 | 1.48 |
| mu-(1,7-nanodiamine-N,N')bis-(cis-aminedichloroplatimum (II)), CHEMBL2146215 | 27.4 |
| CISPLATIN, CHEMBL11359 | 1.66 |
| [Bis(aminomethyl)ethylmethylsilane]tetrachloroplatinum(IV), CHEMBL2146192 | 3.05 |

From ChEMBL document CHEMBL1201862, “PubChem BioAssay data set” (2004)
